MCF10A rerep: induces DNA re-replication in MCF 10a normal breast cells | MCF 10A DNA re-replication, Hoechst nuclear intensity, 48 h | Potency, µM (series often up to 46.1 µM), for the others: at the highest dose activity, positive = re-replication, most hits filed as activators | actives 2.9% (n = 350,000); note: potency is the fitted concentration of half-maximal effect; % of control where 0% means no effect; nearly all actives have a fitted effect of over 50% in size
TDP1 cell noCPT: qHTS for Inhibitors of human tyrosyl-DNA phosphodiesterase 1 (TDP1): qHTS in cells in absence of CPT; DT40 Tdp1-/- hTDP1 cells, no CPT, ATP luminescence, 48 h; Potency, µM (doses to about 46.2 µM), for inactives: at the top dose activity change, negative = growth inhibition, actives largely listed as inhibitors; actives 15% (n = 420,000); note: potency is the fitted concentration of half-maximal effect; % is set by controls: 0 for no effect and ±100 for the full control effect; nearly all actives have a fitted effect of over 55% in size
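Growth kinetics read by CellTiter-Glo luminescence after ≥48 hr at 37 °C. Cells: DT40 Tdp1-/- stably carrying human TDP1, 400 per well, compound exposure in the absence of CPT (DMSO vehicle).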
Chronic BCR inh: blocks chronic active B-cell receptor signaling; ABC-DLBCL IkBa-CBG/CBR reporter, luminescence ratio, 4 h; Potency, µM (top dose mostly 46.1 µM), inactives show at the highest dose activity change, negative = inhibition, hits mostly inhibitors; actives 0.05% (n = 340,000); active = well fitted inhibition curve with a large enough effect in the signal ratio, with a control signal flat, not every such curve was filed as active; inconclusive = small, poorly fitted or top-dose-only effect, or effect the other way, or a change in a side signal; the % refers to the signal ratio;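 note: potency is the fitted concentration of half-maximal effect; plate controls were basal doxycycline-induced cells for no effect and cells given 10 µM MG132 for full effect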
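TMD8 ABC-DLBCL cells carrying doxycycline-inducible green luciferase fused to IkappaBalpha plus unfused red luciferase were exposed to compounds (up to 46 uM) for 4 hrs at 37C. Activity came from the overlap-corrected green/red luminescence ratio.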
DT40 TDP1 CPT: growth inhibition of DT40 Tdp1-/-;hTDP1 cells with camptothecin (screen for TDP1 inhibitors) | chicken DT40 Tdp1-/-;hTDP1 cells + 20 nM CPT, ATP luminescence, 48 h | Potency, µM (doses to about 46.2 µM), for the others: at the highest dose activity change, negative = growth inhibition, most hits filed as inhibitors | actives 12% (n = 420,000) | AID 686979; note: potency is the fitted concentration of half-maximal effect; % is set by controls: 0 for no effect and ±100 for the full control effect; nearly all actives have a fitted effect of over 55% in size
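Chicken DT40 Tdp1-/- cells stably complemented with human TDP1 were seeded at 400 cells/well in medium containing 20 nM camptothecin, exposed to pin-transferred compounds, and grown at 37 °C for at least 48 hr. Viability was read as ATP luminescence.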
SW480 rerep: inducers of DNA re-replication in SW480 colon cancer cells. Potency, µM (series often up to 46.1 µM), for the others: at the top dose re-replication activation, most hits filed as activators. actives 1.8% (n = 340,000). SW480 DNA re-replication, Hoechst DNA content imaging, 48 h; note: potency is the fitted concentration of half-maximal effect; % of control where 0% means no effect; nearly all actives have a fitted effect of over 55% in size
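First, 250 cells per well were seeded. Next, compound or vehicle (23 nL) was pinned in, plates sat 48 hr at 37 C. Finally Hoechst was added for 40 min before fluorescence scanning.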
IL1B secr inh: blocks inflammasome-driven IL-1 beta release. THP-1 LPS/ATP IL-1B secretion, AlphaLISA, 16 h; hits give low values. activity change, % at 57.5 µM. actives 4.7% (n = 360,000). AID 743279; in the data active = activity change below about -50%; inconclusive = mostly about -30% to -49%; note: % is set by controls: 0 for no effect and ±100 for the full control effect
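THP-1 cells pretreated 1 hr with compounds (up to 57.5 uM final), then stimulated with LPS (250 ng/mL final) plus ATP (1.25 mM final); secreted IL-1B measured by AlphaLISA after 16 hr, decreased signal indicating inhibition.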
An asterisk follows results filed as active; i = inactive; ? = inconclusive; / = no result given; [ ] = another dose, or the depositor's remark. Shown are actives, neighbours in structure and some others; about 19% of the full set was active somewhere. Unless noted, calls come from the whole dose curve; as a rule, active = well fitted curve in the direction sought with a large enough effect; inconclusive = small, poorly fitted or top-dose-only effect, or another doubt; inactive = no such curve, though single readings can be large; an effect the other way counts as inactive or inconclusive.

SMILES	MCF10A rerep	TDP1 cell noCPT	Chronic BCR inh	DT40 TDP1 CPT	SW480 rerep	IL1B secr inh
Cc1ccc(CNC(=O)C2CC3Cn4c(nc5cc6ccccc6cc54)C3N2C)o1 (configuration not stated)	8%	?	?	18µM*	-9%[9.22 µM]	19
Cc1cnc(C(=O)NCc2c(C)ncc3c2CCN(C(=O)/C=C/c2cccs2)C3)cn1	/	-18%	/	0.0046µM*	/	/
CCc1ccc2c(c1)C(C)=CC(C)(C)N2	6%	?	0%	?	-3%	26
O=C(CNC(=O)c1cccc(F)c1)N/N=C/c1ccc([N+](=O)[O-])s1	?	5.8µM*	-6%	18µM*	18µM*	34
Cc1ccn2c(=O)nc(SCC(=O)N3CCCCC3)nc2c1	-2%	-9%	8%	?	-74%	-27
CC(=O)Nc1nc(C)c(CCC2OCCO2)c(=O)[nH]1	12%	-8%	-3%	-4%	-10%	22
C=CCOc1c(CNc2ccc(S(N)(=O)=O)cc2)cccc1OC	-10%	18µM*	-10%	?	-18%	?
CCOc1ccc(C(=O)NCC(c2cccs2)S(=O)(=O)c2ccccc2)cc1 (configuration not stated)	/	?	?	29µM*	/	/
Cc1cccn2c(=O)c3cc(S(=O)(=O)c4ccc(Br)cc4)c(=N)n(C4CCCC4)c3nc12	10%	?	?	?	-25%	37
CCOC(=O)c1c(NC(=O)c2ccccc2C(=O)O)sc2c1CCCC2	14%	-1%	6%	0%	-4%	-9
CC1(C(=O)NC2CCc3ccccc32)CCN1CCc1ccccc1 (configuration not stated)	/	18µM*	/	16µM*	/	27
O=C(Nc1cc2c(cc1C(=O)c1ccccc1Cl)OCCO2)c1ccccc1	/	-10%	/	-12%	/	/
Cc1ccc(C)c(C(=O)C[n+]2cccc(Br)c2)c1	/	?	/	7%	/	/
Cc1cc(-c2csc3nc[nH]c(=S)c23)cc(C)c1C	?	5.2µM*	-11%	5.8µM*	?	-9
O=C(NCCc1ccco1)C(=O)NCC1OCCCN1S(=O)(=O)c1ccccc1 (configuration not stated)	11%	-16%	?	-22%	15%	-1
FC(F)(F)c1cccc(CN2CCN(c3ncccn3)CC2)c1	-4%	-9%	/	-5%	-22%	12
Cc1cc(C)cc(NS(=O)(=O)c2ccc(NC(=O)c3ccccc3C(=O)O)cc2)c1	?	0%	/	2%	-21%	0
COc1ncccc1C(=O)NC1CCCc2c1cnn2-c1cc(C)cc(C)c1 (configuration not stated)	9%	-15%	6%	?	-3%	-56*
CC(=O)c1cccc(-c2ccnc3c2CC(C(=O)Nc2cccc(NS(C)(=O)=O)c2)O3)c1 (configuration not stated)	/	9.2µM*	/	15µM*	/	-10
Cc1ccc(/C=C/C(=O)Nc2ccncc2)o1	-2%	?	?	?	-2%	-22
CCOc1cc(C(=O)N2CCC(CC3CC(c4ccc(Cl)cc4)=NO3)(C(=O)NCC3CCCCC3)CC2)cc(OCC)c1OCC (configuration not stated)	3%	18µM*	14%	23µM*	1%	?
CCCCCCCCN1C(=O)[C@H](CC(=O)N2CCCC2)C[C@@]2(C(=O)OC)CCCCC=C12	/	18µM*	/	16µM*	/	-17
CN(C)c1ccc(/C=N/NC(=O)c2nnn(-c3nonc3N)c2CN(C)c2ccccc2)cc1	12µM*	-14%	-2%	-16%	9.2µM*	22
C=CCC[C@@H](Cc1ccc(F)cc1)C(=O)OC[C@@H](Cc1c[nH]c2ccccc12)NC(=O)[C@@H](CC=C)CC(=O)NCCO	?	?	?	?	?	-65*

From PubChem
